Experiment [1] concerns the target Voltage-gated inwardly rectifying potassium channel KCNH2 (Homo sapiens) (UniProt Q12809). Put plainly: qHTS Assay for Small Molecule Inhibitors of the Human hERG Channel Activity (AID 588834).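 Also: lower thallium flux fluorescence means stronger hERG block; nearly all actives have a fitted effect of over 50% in size.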 A digest of the protocol:
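Homogeneous FluxOR thallium flux assay using hERG-expressing U2OS cells (BacMam). Compound treatment about 10 minutes preceded stimulation; reduced fluorescence taken as channel block.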
On the technique in general: In qHTS, concentration-response curves come from the screen itself.

In experiment [2] the target is Luciferin 4-monooxygenase (Photinus pyralis) (UniProt P08659). In words: Biochemical firefly luciferase enzyme assay for NPC (AID 624030). Also: nearly all actives have a fitted effect of over 70% in size. Summed up: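 Direct inhibition of firefly luciferase enzyme (10 nM final, 50 mM Tris Acetate) assessed by luminescence within 5 minutes. Percent activity scaled between DMSO and PTC124 positive control, with concentration-effect curves classified by fit quality and response.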

Experiment [3] in a line: S16 Schwann cell viability assay (CellTiter-Glo assay) (AID 624031). Also: nearly all actives have a fitted effect of over 70% in size. Summed up:
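Untransfected S16 rat Schwann cells; compound 24 h, 37 °C/5% CO2; CellTiter-Glo ATP luminescence. % activity vs no-cell wells and DMSO controls (0%); concentration-effect curves classed by r2, response magnitude, activity.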

Experiment [4] can be described thus: S16 Schwann cell PMP22 intronic element firefly luciferase assay (AID 624032). Also: nearly all actives have a fitted effect of over 30% in size. Summed up: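 Luciferase reporter of PMP22 intronic-element expression in stably transfected S16 rat Schwann cells, read by ONE-Glo luminescence after 24 h compound exposure at 37 C. Activity scaled between DMSO (0%) and positive-control PTC124; concentration-effect curves quality-classified.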

Experiment [5] is described as follows: S16 Schwann cell PMP22 intronic element beta-lactamase assay (AID 624044; calls by dose curve; also: nearly all actives have a fitted effect of over 15% in size;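 as to ratio activity, negative = inhibition: 0% = DMSO and -100% = potassium clavulanate positive control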). To be noted: S16 rat Schwann cells, PMP22 element beta-lactamase FRET, 24 h; ratio activity, negative = inhibition: at 38.3 µM (top of the series) unless noted. Summed up: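 Beta-lactamase reporter under a PMP22 intronic regulatory element in stable S16 rat Schwann cells; 24 h compound exposure. 460 nm blue signal normalized between DMSO (0%) and potassium clavulanate, with 535 nm FRET tracking viability; curves classed by r2 and response.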

Inconclusive results are not listed. Values without a mark were called inactive. Active and inactive are the calls of the source. Unless noted, calls follow the shape of the dose curve; as a rule, active = well fitted curve in the direction sought with a large enough effect; inconclusive = small, poorly fitted or top-dose-only effect, or another doubt; inactive = no such curve, though single readings can be large; an effect the other way counts as inactive or inconclusive.
Potency is read from the fitted curve at half-maximal effect.

Voltage-gated inwardly rectifying potassium channel KCNH2 (Homo sapiens), sequence (Q12809 whole entry, looked up): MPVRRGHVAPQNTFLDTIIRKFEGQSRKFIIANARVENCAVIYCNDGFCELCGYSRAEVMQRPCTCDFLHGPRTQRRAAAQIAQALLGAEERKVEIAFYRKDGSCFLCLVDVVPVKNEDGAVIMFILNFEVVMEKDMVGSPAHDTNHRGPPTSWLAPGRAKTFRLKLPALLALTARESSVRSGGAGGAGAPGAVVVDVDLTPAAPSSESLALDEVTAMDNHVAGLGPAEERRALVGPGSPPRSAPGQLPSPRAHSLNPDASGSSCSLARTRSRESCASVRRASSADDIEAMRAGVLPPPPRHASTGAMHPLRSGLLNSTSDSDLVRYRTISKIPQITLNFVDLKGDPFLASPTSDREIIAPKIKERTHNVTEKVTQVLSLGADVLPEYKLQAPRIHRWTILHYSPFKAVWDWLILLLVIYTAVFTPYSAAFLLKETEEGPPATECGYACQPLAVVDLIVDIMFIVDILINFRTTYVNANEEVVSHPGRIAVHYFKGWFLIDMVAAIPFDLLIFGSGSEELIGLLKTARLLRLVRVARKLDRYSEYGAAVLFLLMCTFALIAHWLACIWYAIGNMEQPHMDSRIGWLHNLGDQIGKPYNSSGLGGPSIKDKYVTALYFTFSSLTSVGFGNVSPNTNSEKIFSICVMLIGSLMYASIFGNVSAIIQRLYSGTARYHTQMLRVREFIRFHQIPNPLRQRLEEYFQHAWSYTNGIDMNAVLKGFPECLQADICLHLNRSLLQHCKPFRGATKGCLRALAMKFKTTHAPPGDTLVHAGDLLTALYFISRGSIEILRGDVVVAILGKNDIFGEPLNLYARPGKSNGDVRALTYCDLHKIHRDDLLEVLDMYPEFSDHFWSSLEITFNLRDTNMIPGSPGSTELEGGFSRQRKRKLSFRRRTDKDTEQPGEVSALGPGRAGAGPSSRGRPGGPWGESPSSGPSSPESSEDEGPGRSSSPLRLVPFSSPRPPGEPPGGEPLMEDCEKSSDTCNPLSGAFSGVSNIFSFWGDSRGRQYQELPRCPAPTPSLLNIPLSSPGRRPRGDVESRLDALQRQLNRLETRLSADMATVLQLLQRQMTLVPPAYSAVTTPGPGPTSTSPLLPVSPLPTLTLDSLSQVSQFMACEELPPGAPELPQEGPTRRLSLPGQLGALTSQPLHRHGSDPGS
Luciferin 4-monooxygenase (Photinus pyralis), sequence (P08659 whole entry, looked up): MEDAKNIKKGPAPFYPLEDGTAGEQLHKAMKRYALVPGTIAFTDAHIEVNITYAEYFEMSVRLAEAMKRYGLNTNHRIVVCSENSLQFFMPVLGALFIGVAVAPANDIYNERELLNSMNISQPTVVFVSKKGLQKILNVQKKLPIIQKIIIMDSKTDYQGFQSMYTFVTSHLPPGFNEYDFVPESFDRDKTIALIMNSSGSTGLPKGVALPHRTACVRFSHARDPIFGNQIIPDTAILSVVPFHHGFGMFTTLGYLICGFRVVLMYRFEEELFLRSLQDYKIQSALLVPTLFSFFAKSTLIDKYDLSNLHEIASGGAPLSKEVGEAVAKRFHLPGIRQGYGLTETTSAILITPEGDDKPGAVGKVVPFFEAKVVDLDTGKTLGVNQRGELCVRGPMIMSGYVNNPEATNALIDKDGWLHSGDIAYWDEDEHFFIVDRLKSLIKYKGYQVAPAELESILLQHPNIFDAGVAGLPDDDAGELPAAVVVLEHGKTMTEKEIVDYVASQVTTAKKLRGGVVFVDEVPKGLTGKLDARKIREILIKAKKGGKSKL

As for `CC(=O)Nc1ccc(NC(=S)NC(=O)c2ccc(C(C)(C)C)cc2)cc1`, the figures for the Potency in experiment [1] and in experiment [5] were 8.91 µM (active) and 7.94 µM (active), respectively. Also, the Potency result in experiment [2], in experiment [3] and in experiment [4] was “inactive” in each case.
`O=C(O)/C=C/C(=O)Nc1ccc(S(=O)(=O)Nc2nccs2)cc1`: the Potency result in experiment [1], in experiment [2], in experiment [3] and in experiment [4] was “inactive” each time. Further, in experiment [5], the ratio activity, negative = inhibition was 1.33%.
With `Cc1cc(-c2ccc(N=Nc3c(S(=O)(=O)O)cc4cc(S(=O)(=O)O)cc(N)c4c3O)c(C)c2)ccc1N=Nc1c(S(=O)(=O)O)cc2cc(S(=O)(=O)O)cc(N)c2c1O`, in experiment [1], the Potency result is “inactive”. For the same compound, the Potency in experiment [2] was 9.07 µM (active); in experiment [3], 12.8 µM (active); in experiment [4] it was 12.8 µM (active). Moreover, in experiment [5], the ratio activity, negative = inhibition was 8.59%.
On to `CC(CCc1ccc(O)cc1)NCC(O)c1ccc(O)cc1` (configuration not stated), for which the Potency in experiment [1] was 1.78 µM (active); in experiment [4] it was 2.03 µM (active). Besides, the Potency result in experiment [2] and in experiment [3] was “inactive” throughout. Further, the ratio activity, negative = inhibition in experiment [5] is -5.84%.
With `CNC(=O)c1c(I)c(C(=O)NCC(=O)Nc2c(I)c(C(=O)O)c(I)c(C(=O)NCCO)c2I)c(I)c(N(C)C(C)=O)c1I`, the Potency entry in experiment [1], in experiment [2], in experiment [3] and in experiment [4] was “inactive” throughout. Also, the ratio activity, negative = inhibition in experiment [5] was 5.89%.
Take `COC1=C(OC)C(=O)C(C/C=C(\C)CC/C=C(\C)CC/C=C(\C)CC/C=C(\C)CC/C=C(\C)CC/C=C(\C)CC/C=C(\C)CC/C=C(\C)CC/C=C(\C)CCC=C(C)C)=C(C)C1=O`: the Potency entry in experiment [1], in experiment [2] and in experiment [3] was “inactive” in each case. Further, in experiment [4], the Potency was 0.642 µM (active). Also, in experiment [5], the ratio activity, negative = inhibition is 0.236%.
On to `[O]=[Bi][O][Bi]=[O]`, for which the Potency entry in experiment [1], in experiment [2], in experiment [3] and in experiment [4] was “inactive” each time. The ratio activity, negative = inhibition in experiment [5] is 3.6%.
For `CC(=O)Oc1cc(C(F)(F)F)ccc1C(=O)O`, the Potency entry in experiment [1], in experiment [2], in experiment [3] and in experiment [4] was “inactive” in each case. Besides, the ratio activity, negative = inhibition in experiment [5] is -5.78% [at 17.1 µM].
With `CNC(=O)C[C@@H](N)C(=O)N[C@@H](C(=O)N[C@@H]1C(=O)N2[C@@H]1SC(C)(C)[C@@H]2C(=O)O)c1ccc(O)cc1`, the Potency result in experiment [1], in experiment [2], in experiment [3] and in experiment [4] was “inactive” throughout. Besides, in experiment [5], the ratio activity, negative = inhibition is -2.79%.
On to `CCc1ccc(S(=O)(=O)O)cc1`, for which the Potency entry in experiment [1], in experiment [2], in experiment [3] and in experiment [4] was “inactive” each time. For the same compound, the ratio activity, negative = inhibition in experiment [5] is -9.66%.
For `CCN(CC)C(=O)c1cccnc1`, the Potency entry in experiment [1], in experiment [2], in experiment [3] and in experiment [4] was “inactive” in each case. For the same compound, the ratio activity, negative = inhibition in experiment [5] is 2.08%.
As to `CC(=O)Nc1c(I)c(C(=O)O)c(I)c(N(C)C(C)=O)c1I`, the Potency result in experiment [1], in experiment [2], in experiment [3] and in experiment [4] was “inactive” in each case. In addition, in experiment [5], the ratio activity, negative = inhibition is 11.6%.
Turning to `O=C1CCC(c2ccccc2)(C2CCN(Cc3ccccc3)CC2)C(=O)N1` (configuration not stated), the Potency in experiment [1] was 14.1 µM (active). The Potency entry in experiment [2], in experiment [3] and in experiment [4] was “inactive” in each case. Further, in experiment [5], the ratio activity, negative = inhibition is 1.84%.
As for `CC(CNC(=O)c1cccnc1)NC(=O)c1cccnc1` (configuration not stated), the Potency entry in experiment [1], in experiment [2], in experiment [3] and in experiment [4] was “inactive” throughout. Besides, the ratio activity, negative = inhibition in experiment [5] was 0%.
`O=C(O)COc1ccc(CCNS(=O)(=O)c2ccccc2)s1`: the Potency result in experiment [1], in experiment [2], in experiment [3] and in experiment [4] was “inactive” in each case. Also, the ratio activity, negative = inhibition in experiment [5] was -0.95%.
Turning to `CCN(CC)CCOC(=O)c1cccnc1`, the Potency result in experiment [1], in experiment [2], in experiment [3] and in experiment [4] was “inactive” in each case. Further, in experiment [5], the ratio activity, negative = inhibition is 2.66%.
Turning to `O=C(O)c1ccc(NC(=O)[C@H](Cc2ccc(O)cc2)NC(=O)c2ccccc2)cc1`, the Potency entry in experiment [1], in experiment [2], in experiment [3] and in experiment [4] was “inactive” in each case. Besides, the ratio activity, negative = inhibition in experiment [5] was 6%.
Take `CCCOC(=O)c1ccccc1O`: the Potency result in experiment [1], in experiment [2] and in experiment [3] was “inactive” throughout. Besides, in experiment [5], the ratio activity, negative = inhibition was 5.82%.
Regarding `CC(=O)N[C@@H]1C(O[C@H]2O[C@H](C(=O)O)C(O)[C@H](O)[C@H]2O)[C@H](O)[C@@H](CO)O[C@H]1O[C@@H]1C(C(=O)O)O[C@@H](O[C@H]2[C@H](O)[C@@H](CO)OC(O)[C@@H]2NC(C)=O)[C@H](O)[C@H]1O` (some centres not stated), the Potency result in experiment [1], in experiment [2] and in experiment [3] was “inactive” throughout. For the same compound, in experiment [5], the ratio activity, negative = inhibition was 1.9%.
For the compound `COc1ccc2c(c1)OC(C)(C)C(c1ccccc1)C2c1ccc(OCCN2CCCC2)cc1` (configuration not stated), the Potency in experiment [1] was 10 µM (active); in experiment [3], 32.2 µM (active). Moreover, in experiment [2], the Potency result is “inactive”. In experiment [5], the ratio activity, negative = inhibition was -10.8%.
Consider `CC(C)[C@H](N)C(=O)OCC(CO)OCn1cnc2c(=O)[nH]c(N)nc21` (some centres not stated), for which the Potency entry in experiment [1], in experiment [2], in experiment [3] and in experiment [4] was “inactive” throughout. For the same compound, the ratio activity, negative = inhibition in experiment [5] is 0.697%.
In the case of `NC(=O)[C@@H]1CCCN1C(=O)[C@H](Cc1cnc[nH]1)NC(=O)[C@@H]1CCC(=O)N1`, the Potency result in experiment [1], in experiment [2], in experiment [3] and in experiment [4] was “inactive” each time. For the same compound, the ratio activity, negative = inhibition in experiment [5] was 6.16%.
`O=C(NNCNNC(=O)c1ccncc1)c1ccncc1`: the Potency result in experiment [1], in experiment [2], in experiment [3] and in experiment [4] was “inactive” in each case. Besides, in experiment [5], the ratio activity, negative = inhibition is -2.76%.

Source of the values: PubChem BioAssay (NCATS).
